Bioassay records: PubChem BioAssay, Broad Institute
Only a sample is shown.
aSyn UTR act – Activators via SNCA 5'UTR binding, MLPCN; activity score, % (tested at 7.5 µM), hits read low; alpha-synuclein 5'UTR reporter, activators screen; 7.1% of 300,000 active; AID 1814; in the data active = activity score below about -60%
* = called active by the depositor.

Cn1c(=NC(=O)c2ccco2)sc2ccccc21 was read as aSyn UTR act -125.8*.
`O=C(Nc1ccc(NC(=O)c2cccs2)cc1)c1cccs1` gave aSyn UTR act -140.8*.
Cc1ccc(C)c(NC(=O)c2cc3ccccc3o2)c1 was read as aSyn UTR act -171.6*.
`CCCCC(=O)NC(c1ccccc1)c1ccc2cccnc2c1O` (configuration not stated) gave aSyn UTR act 67.9.
Nc1c2c(=O)oc(-c3ccccc3)cc2nn1-c1ccccc1 was read as aSyn UTR act -181.5*.
COc1ccc(-c2cc3ccccc3s2)cc1[C@H]1[C@H]2C=CC[C@@H](C)[C@@H]2C(=O)N1Cc1ccccc1 was read as aSyn UTR act -106.8*.
COc1cc(/C=C/C(=O)c2ccc(C)cc2)ccc1OCC#N was read as aSyn UTR act -100.3*.
`O=C(Cn1c2ccccc2c(=O)c2ccccc21)N/N=C/c1ccc(N2CCCC2)c([N+](=O)[O-])c1` gave aSyn UTR act 111.0.
For Cc1cc(C)nc(Nc2ccc(N3CCCC3)cc2)n1 the results were aSyn UTR act -65.3*.
`O=C(COc1ccc2oc(-c3ccccc3)cc(=O)c2c1)NCc1ccco1` gave aSyn UTR act -127.2*.
For O=C(NCc1cccnc1)Nc1ccc(Br)cc1 the results were aSyn UTR act -79.2*.
`COc1ccccc1-c1nnc(Nc2nc3c(OC)cccc3s2)o1` gave aSyn UTR act 81.5.
For C=CCNC(=O)c1cc2c(=O)n3ccccc3nc2s1 the results were aSyn UTR act -218.5*.
`COc1ccccc1N1CCN(Cc2ccc(O)c3ncccc23)CC1` gave aSyn UTR act 76.6.
Screening CC(C)c1cc(C(=O)NNC(=S)NC2CCCCC2)cs1 returned aSyn UTR act -85.6*.
`Cc1ccc(C)c(C(=O)CSc2nnnn2C(C)C)c1` gave aSyn UTR act -64.7*.
`c1ccc2c(c1)Cc1cc3ccccc3nc1-2` gave aSyn UTR act -102.2*.
Screening Cc1cc2sc3ccccc3c(=O)c2c(C)c1O returned aSyn UTR act -95.6*.
Screening CCCCC(=O)NC(c1ccc(Cl)cc1Cl)c1ccc2cccnc2c1O (configuration not stated) returned aSyn UTR act 91.6.
COc1cc(NC(C)=O)ccc1NC(=O)c1cc2ccccc2o1 was read as aSyn UTR act -82.9*.
`Cc1cccc(/C=C2\CCC(=C3SCCCS3)C2=O)c1` gave aSyn UTR act 85.2.
CCC1(c2ccc(Cl)cc2)NC(=S)N(c2ccc(C)c(C)c2)N1 (configuration not stated) was read as aSyn UTR act -66.9*.
For CC(=O)Nc1ccc(SCC(=O)c2cc(C)n(Cc3cccs3)c2C)cc1 the results were aSyn UTR act 68.4.
Screening c1coc(CNc2nc3ccccc3s2)c1 returned aSyn UTR act -137.2*.
For Cc1cccc(N2CSC3=C(C#N)C(c4ccc(C)o4)CC(=O)N3C2)c1 (configuration not stated) the results were aSyn UTR act -85.5*.
Screening O=C(Nc1ccc2nc3n(c(=O)c2c1)CCCCC3)c1ccccc1[N+](=O)[O-] returned aSyn UTR act -87.1*.
Fc1ccc(CSc2nnc(-c3ccccn3)o2)cc1 was read as aSyn UTR act -196.1*.
Screening CCN(CCn1cccn1)C(=O)c1cc(COc2cc(C)ccc2C)on1 returned aSyn UTR act -79.0*.
`Cc1ccc(C=Nc2ccccc2C(=O)Nc2ccccc2)cc1` gave aSyn UTR act -77.2*.
C#CCN(C)CCCOc1ccc(Cl)cc1Cl was read as aSyn UTR act -79.0*.
CC1CCC/C(=N\Nc2ccc(Cl)c(C(=O)O)c2)C1 (configuration not stated) was read as aSyn UTR act -98.5*.
Cc1cc(C(=O)CSc2nc3ccccc3n2CCC#N)c(C)n1Cc1cccs1 was read as aSyn UTR act -124.4*.
`CCOCCOC(=O)C1=C(C)Nc2ccc(C)cc2S1` gave aSyn UTR act -91.6*.
For CC(=O)c1c(C)oc2ccc(N(C(C)=O)S(=O)(=O)c3ccc(Cl)c([N+](=O)[O-])c3)cc12 the results were aSyn UTR act 111.5.
`CCOC(=O)c1ccc2ncc(-c3ccccc3)nc2c1` gave aSyn UTR act -160.0*.
Screening COc1ccc(NC(=O)Nc2cccs2)cc1OC returned aSyn UTR act -81.6*.
O=C(C(Cl)c1ccccc1)N1CCCC1 (configuration not stated) was read as aSyn UTR act -112.1*.
Screening Fc1ccc(COc2ccc(C(=S)N3CCCC3)cc2)cc1 returned aSyn UTR act -77.4*.
`COc1ncccc1-c1nnn(-c2ccc(F)cc2)n1` gave aSyn UTR act -97.0*.
`Nc1cc(=O)[nH]c(SCCSc2ccccc2F)n1` gave aSyn UTR act 67.4.
O=c1c2ccccc2cnn1CCOc1ccccc1 was read as aSyn UTR act 72.1.
CC(=O)c1cnc2cc(-c3ccccc3)nn2c1C was read as aSyn UTR act -167.5*.
CC(=O)c1cccc(NC(=O)c2ccc3c(Cl)c4c(nc3c2)CCCC4)c1 was read as aSyn UTR act -83.2*.
`OC(c1cc(-c2ccc(Cl)cc2)nc2ccccc12)C1CCCCN1` (configuration not stated) gave aSyn UTR act 96.4.
Cc1ccc(C(=O)CC(c2cccs2)S(=O)(=O)c2ccc(C)cc2)cc1 (configuration not stated) was read as aSyn UTR act -117.6*.
For NS(=O)(=O)c1ccc(Sc2nc3ccccc3s2)c([N+](=O)[O-])c1 the results were aSyn UTR act 66.6.
For COc1ccc(/C=C/c2nc(N)nc(-c3ccccc3O)n2)cc1 the results were aSyn UTR act -116.2*.
Screening COc1ccc(NC(=O)c2ccc3ccccc3c2)cc1 returned aSyn UTR act -92.0*.
O=C(O)c1ccc(N/N=C/c2ccc(OC(=O)c3ccccc3Cl)cc2)cc1 was read as aSyn UTR act 57.4.
Cc1ccc(C(=O)Nc2ccc(C(=O)/C=C/c3cccs3)cc2)cc1 was read as aSyn UTR act -200.6*.
`Clc1ccc(-c2csc(N3CCCCCC3)n2)cc1` gave aSyn UTR act -85.3*.
For CN1CCN(C2Cc3cc(Cl)ccc3Sc3cc(F)ccc32)CC1 (configuration not stated) the results were aSyn UTR act 100.8.
For Clc1ccc(OCc2nnc(-c3ccccc3Br)o2)c(Cl)c1 the results were aSyn UTR act -144.1*.
C=C(C)CNC(=S)N/N=C(\C)c1ccc(Cl)s1 was read as aSyn UTR act -70.2*.
`O=[N+]([O-])c1cccc(/C=C/c2nc3ccc([N+](=O)[O-])cc3[nH]2)c1` gave aSyn UTR act -151.6*.
`CN(C(=O)c1ccco1)c1nnc(-c2ccc(F)cc2)s1` gave aSyn UTR act -199.6*.
For COc1ccccc1N1CCN(/N=C/c2ccc(Cl)c([N+](=O)[O-])c2)CC1 the results were aSyn UTR act -127.6*.
`COc1ccc(NC(=O)c2ccc3nc[nH]c3c2)cc1` gave aSyn UTR act -81.3*.
`CSc1nc2sc3c(c2c(=O)[nH]1)CCC(C)C3` (configuration not stated) gave aSyn UTR act -150.8*.
C=CCN1C(=O)S/C(=C\c2ccc(N3CCOCC3)cc2C)C1=O was read as aSyn UTR act -151.6*.
Nc1nc(-c2ccccc2)cs1 was read as aSyn UTR act -97.5*.
Screening Cc1nc(NC(=O)c2cccc(-c3cc4ccccc4oc3=O)c2)ccc1Br returned aSyn UTR act -81.4*.
O=[N+]([O-])c1ccccc1N/N=C/c1ccccc1 was read as aSyn UTR act -231.0*.
`Cc1occc1C(=O)Nc1ccc2c(c1)OCO2` gave aSyn UTR act -144.4*.
